Assay results published in PubChem BioAssay AID1159580 (chemical genetic matrix, 2015).
Hit rate of the full screen: of about 5,500 compounds, about 2,000 (36%) were called active. Not shown: some 18% with an inconclusive outcome. Rule as the data show it: active = normalized growth mostly below about 0.91 (no sharp cut-off); inconclusive = no clear call, values can overlap the other calls; inactive = mostly above about 0.92. This is one part of the list.

Test: chemical genetic growth profiling, strain panel (AID 1159580);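 also: tested at 20 µM; growth read once vehicle control cultures reached saturation at 30 °C; 1 = growth at the plate median or of vehicle wells; lower values mean less growth of the strain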
Conditions: S. cerevisiae deletion strains, growth OD
[1] = locus YAL040C, strain CLN3, active compounds read low
[2] = locus YER002W, strain NOP16, active compounds read low
[3] = locus YHR030C, strain SLT2, active compounds read low
[4] = locus YHR079C, strain IRE1, active compounds read low
[5] = locus YJL095W, strain BCK1, active compounds read low
[6] = locus YJR066W, strain TOR1, active compounds read low
[7] = locus YJR075W, strain HOC1, active compounds read low
[8] = locus YLR113W, strain HOG1, active compounds read low
[9] = locus YNL128W, strain TEP1, active compounds read low
[10] = locus YNL153C, strain GIM3, active compounds read low
[11] = locus YNL175C, strain NOP13, active compounds read low
[12] = locus YNL183C, strain NPR1, active compounds read low
[13] = locus YNL197C, strain WHI3, active compounds read low
[14] = locus YNL224C, strain SQS1, active compounds read low
[15] = locus YOR083W, strain WHI5 (second series), active compounds read low
[16] = locus YOR231W, strain MKK1, active compounds read low
[17] = locus YPL241C, strain CIN2, active compounds read low
[18] = locus YPL256C, strain CLN2, active compounds read low

Measured: normalized growth

O=C1CC2(CCCC2)CC(=O)N1CCCCN1CCN(c2ncccn2)CC1
inactive: locus YAL021C, strain ccr4, active compounds read low 0.985 | locus YAL026C, strain drs2, active compounds read low 1.03 | locus YAL030W, strain snc1, active compounds read low 0.998 | [1] 0.987 | locus YBL061C, strain skt5, active compounds read low 0.995 | locus YBR009C, strain hhf1, active compounds read low 0.989 | locus YBR023C, strain chs3, active compounds read low 0.996 | locus YBR171W, strain sec66, active compounds read low 1.01 | locus YBR231C, strain swc5, active compounds read low 0.993 | locus YBR279W, strain paf1, active compounds read low 0.999 | locus YCL011C, strain gbp2, active compounds read low 1 | locus YCL016C, strain dcc1, active compounds read low 1 | locus YCL061C, strain MRC1, active compounds read low 0.998 | locus YCL069W, strain vba3, active compounds read low 1 | locus YCR088W, strain abp1, active compounds read low 1.01 | locus YDL005C, strain med2, active compounds read low 0.993 | locus YDL040C, strain nat1, active compounds read low 0.996 | locus YDR001C, strain nth1, active compounds read low 1.02 | locus YDR069C, strain doa4, active compounds read low 0.978 | locus YDR137W, strain rgp1, active compounds read low 0.984 | locus YDR159W, strain sac3, active compounds read low 0.985 | locus YDR195W, strain ref2 0.974 | locus YDR297W, strain sur2, active compounds read low 1 | locus YDR334W, strain swr1, active compounds read low 1.01 | locus YDR335W, strain msn5, active compounds read low 1 | locus YDR392W, strain spt3, active compounds read low 0.801 | locus YEL003W, strain gim4, active compounds read low 1.01 | locus YEL037C, strain rad23, active compounds read low 1.01 | locus YEL061C, strain CIN8 (second series), active compounds read low 1.01 | [2] 1.01 | locus YER015W, strain faa2, active compounds read low 0.998 | locus YER016W, strain bim1, active compounds read low 0.996 | locus YER111C, strain swi4, active compounds read low 1 | locus YER155C, strain BEM2 (second series), active compounds read low 1 | locus YFR010W, strain ubp6, active compounds read low 1.02 | locus YGL167C, strain pmr1, active compounds read low 0.991 | locus YGL173C, strain kem1, active compounds read low 1 | locus YGL227W, strain vid30, active compounds read low 1 | locus YGL240W, strain doc1, active compounds read low 0.978 | locus YGL253W, strain hxk2, active compounds read low 1.01 | locus YHR013C, strain ard1, active compounds read low 0.929 | locus YHR027C, strain rpn1, active compounds read low 1 | [3] 1.06 | [4] 1 | locus YHR142W, strain chs7, active compounds read low 1.02 | locus YJL092W, strain hpr5, active compounds read low 1.04 | locus YJL095W, strain BCK1 (second series), active compounds read low 0.995 | [5] 1 | locus YJL115W, strain asf1, active compounds read low 0.998 | locus YJL129C, strain trk1, active compounds read low 1.02 | locus YJL154C, strain vps35, active compounds read low 1 | locus YJL164C, strain tpk1, active compounds read low 0.986 | locus YJL166W, strain qcr8, active compounds read low 0.987 | locus YJL187C, strain SWE1, active compounds read low 0.996 | [6] 0.959 | [7] 0.978 | locus YKL160W, strain elf1, active compounds read low 0.986 | locus YKR026C, strain gcn3, active compounds read low 1.01 | locus YKR091W, strain srl3, active compounds read low 0.995 | locus YLL001W, strain dnm1, active compounds read low 0.983 | locus YLL026W, active compounds read low 0.987 | locus YLL041C, strain sdh2, active compounds read low 0.999 | locus YLR027C, strain aat2, active compounds read low 0.999 | [8] 1.04 | locus YLR221C, strain rsa3, active compounds read low 0.995 | locus YLR258W, strain gsy2, active compounds read low 0.977 | locus YLR262C, strain YPT6 (second series), active compounds read low 0.958 | locus YLR320W, strain mms22, active compounds read low 0.974 | locus YLR342W, strain FKS1, active compounds read low 1 | locus YLR357W, strain rsc2, active compounds read low 1.02 | locus YLR370C, strain arc18, active compounds read low 1.01 | locus YLR384C, strain iki3, active compounds read low 0.978 | locus YML120C, strain ndi1, active compounds read low 1 | locus YMR058W, strain fet3, active compounds read low 1 | locus YMR125W, strain sto1, active compounds read low 0.998 | locus YMR129W, active compounds read low 1.02 | locus YMR205C, strain PFK2, active compounds read low 0.994 | locus YMR231W, strain pep5, active compounds read low 0.992 | locus YNL071W, strain lat1, active compounds read low 0.999 | [9] 0.979 | [10] 0.996 | [11] 1.01 | [12] 0.96 | [13] 0.96 | locus YNL209W, strain ssb2, active compounds read low 0.986 | [14] 0.996 | locus YNL248C, strain rpa49, active compounds read low 1 | locus YNL322C, strain KRE1 (second series), active compounds read low 0.99 | locus YNR049C, strain mso1, active compounds read low 1.01 | locus YOR001W, strain rrp6, active compounds read low 0.988 | locus YOR070C, strain gyp1, active compounds read low 0.999 | locus YOR080W, strain dia2, active compounds read low 0.987 | [15] 1.01 | locus YOR083W, strain WHI5, active compounds read low 1.02 | locus YOR106W, strain vam3, active compounds read low 0.997 | [16] 1.01 | locus YOR265W, strain rbl2, active compounds read low 1 | locus YOR270C, strain vph1, active compounds read low 1.03 | locus YOR290C, strain snf2, active compounds read low 0.934 | locus YPL051W, strain arl3, active compounds read low 0.992 | locus YPL078C, strain atp4, active compounds read low 1 | locus YPL106C, strain sse1, active compounds read low 0.999 | locus YPL240C, strain hsp82, active compounds read low 1.01 | [17] 1 | [18] 0.999

NC(=O)C1(N2CCCCC2)CCN(CCCC(=O)c2ccc(F)cc2)CC1
inactive: [3] 1.04 | [4] 1.02 | [5] 0.99 | [6] 0.968 | [8] 0.981 | [12] 0.959 | [16] 1.01 | [18] 0.988

COc1ccccc1N1CCN(CCN(C(=O)c2ccc(F)cc2)c2ccccn2)CC1
inactive: locus YAL013W, strain DEP1, active compounds read low 0.995 | [1] 1.01 | locus YCL061C, strain MRC1 (second series), active compounds read low 1 | locus YDR150W, strain NUM1, active compounds read low 0.999 | locus YDR363W, strain ESC2, active compounds read low 1.02 | [2] 1.01 | locus YGR078C, strain PAC10, active compounds read low 1.01 | [7] 1.01 | locus YMR307W, strain GAS1, active compounds read low 0.993 | [9] 1 | [10] 1.01 | [11] 1.01 | [13] 0.998 | [14] 1 | [15] 1.01 | locus YPL055C, strain LGE1, active compounds read low 1.01 | [17] 1
